# Assay results as given in ChEMBL document CHEMBL1157539, “Thousands of chemical starting points for antimalarial lead identification” (Nature, 2010).
# Test system: Plasmodium falciparum
# Assay: GSK_TCMDC: Inhibition of Plasmodium falciparum 3D7 in whole red blood cells, using parasite LDH activity as an index of growth. Test compounds present at 2uM
# Format: functional
row,Compound,Inhibition [%]
1,COc1cc(C(=O)NCCCN2CCN(c3cc(Cl)ccc3OC)CC2)ccc1-c1nc2cc(Cl)c(Cl)cc2[nH]1,100
2,CN(C)C(=O)c1ccc(CN(Cc2ccc(OC(C)(C)C)cc2)Cc2ccc3c(c2)OCCO3)cc1,95
3,Clc1ccc(-c2cc(-c3csc(NCCN4CCOCC4)n3)on2)c(Cl)c1,97
4,N#Cc1ccc(CNCCCCCCCNCc2ccc(-c3ccccc3)cc2)cc1,87
5,O=C(NCCSCc1c(F)cccc1Cl)c1cnc2c(c1)nc(-c1c[nH]c(-c3ccccc3)n1)n2CCc1c[nH]cn1,93
6,CN(C)CCOc1cc(NC(=O)c2ccc(-c3ccc(Cl)cc3Cl)cc2)ccc1-c1ccccc1,98
7,COc1ccc(-c2nc(NC(=O)CS(=O)(=O)c3ccc(OC)cc3)sc2C)cc1,95
8,Cc1cc(=NN=CC=Cc2ccccc2)c2ccccc2[nH]1,100
9,CC(C)S(=O)(=O)N1CCN(Cc2ccc3c(c2)nc(NC(=O)c2ccsc2)n3C[C@H](O)c2ccccc2)CC1,91
10,Clc1cccc(Cl)c1CCNCC1CCN(CC2CCCCC2)CC1.O=C(O)C(F)(F)F,98
11,COc1cccc(NC(=O)[C@H](C)n2c(=O)[nH]c3ccccc3c2=O)c1,100
12,O=C(Nc1cccc(-c2ccc(CN3CCCC3)cc2)c1)c1cccc(Cl)c1.O=C(O)C(F)(F)F,100
13,CN1c2ccccc2Sc2cc(CNCCSCCNCc3ccc4c(c3)Sc3ccccc3N4C)ccc21.Cl,84
14,Cc1ccccc1CCNC(=O)c1cnc(N2CCN(c3ccncc3)CC2)c(Cl)c1.O=C(O)C(F)(F)F,100
15,CCn1c(SCc2ccccc2)nc2c1c(=O)[nH]c(=O)n2C,96
16,Cc1cc(OCCCN2CCCCC2)ccc1NC(=O)COc1ccc(Cl)cc1C(=O)c1cc(Cl)cc(C#N)c1,93
17,O=C(O)/C=C\C(=O)O.c1cc(CN2CCCCC2)cc(OCCCNc2ccnc3ccccc23)c1,100
18,Cc1nc2c(Nc3nc(-c4ccncc4)cs3)ncnc2n1-c1ccccc1Cl,97
19,COCCNC(=O)c1ccc(OC2CCN(Cc3ccc(F)c(F)c3)CC2)c(Cl)c1,88
20,Cc1cccc2nc(-c3cccc(-c4cccc(NC(=O)c5csnn5)c4)c3)[nH]c12,98

row,Compound,Inhibition [%]
1,Cc1cc(N[C@@H](C)C(=O)Nc2ccccc2)nc(NCCc2ccc(F)cc2)n1.O=C(O)C(F)(F)F,100
2,O=C(O)C(F)(F)F.S=C(Nc1cccc(Cl)c1)NC1CCN(c2ccnc3cc(Cl)ccc23)C1 (stereo not drawn),100
3,C/C=C/COc1ccc(-c2c(C)[nH]c(C)c(Cl)c2=O)cc1,97
4,O=C(NC1CCCCC1)N(Cc1ccc(-c2ccc(CNCc3ccc4c(c3)OCO4)cc2)cc1)C1CCN(Cc2ccccc2)CC1.O=C(O)C(F)(F)F,100
5,CC(C)CC(=O)N1CCNC[C@@H]1C(=O)NC1CC1.O=C(O)C(F)(F)F,82
6,COc1cccc(C(=O)N2CCOC(CCN3CCC(c4ccccc4)CC3)(c3ccc(Cl)c(Cl)c3)C2)c1 (stereo not drawn),87
7,CN1CCC(Oc2ccc(CN3CC[C@H](NC(=O)c4cccc(C#N)c4)C3)c3ccccc23)C1.O=C(O)C(F)(F)F (stereo partly drawn),97
8,Cc1cc(N(C)C)nc(Nc2ccc(NC(=O)c3ccc(F)cc3)cc2)n1,100
9,CN(c1ccc(NC(=O)Nc2cc(C(C)(C)C)on2)cc1)c1ccnc(NCCOC(=O)Nc2cc(C(C)(C)C)on2)n1.O=C(O)C(F)(F)F,100
10,O=C(Nc1ccc(N2CCNCC2)nc1)c1oc(-c2ccccc2)nc1C(F)(F)F,100
11,Cc1cc(Cl)c(Cl)cc1NC(=O)Nc1cccc(C(F)(F)F)c1,93
12,Cc1cccc2nc(-c3ccc(-c4ccc(CN5CCN(CCO)CC5)cc4)cc3)[nH]c12.O=C(O)C(F)(F)F,100
13,CN(C)Cc1cccc(CNC(=O)c2sccc2OCc2ccc(Cl)cc2)c1,90
14,CC(C)NCC(O)Cn1c2ccc(Br)cc2c2cc(Br)ccc21 (stereo not drawn),99
15,CN1CCCC(CN2CCN(Cc3ccc(-c4cccc(-c5nc6cc(F)ccc6[nH]5)c4)cc3)CC2)C1.O=C(O)C(F)(F)F (stereo not drawn),100
16,Fc1ccc(NC(=S)NCCc2ccccc2)cc1,99
17,Fc1ccc2[nH]c(-c3cccc(-c4cccc(CNCCc5ccncc5)c4)c3)nc2c1.O=C(O)C(F)(F)F,100
18,Cl.N=C(N)NN=Cc1cc([N+](=O)[O-])ccc1Sc1ccccc1CO,84
19,COc1cc(C)ccc1N1CCN(CCCCNC(=O)c2ccc(NC(=O)c3ccc(Cl)cc3)cc2)CC1,99

# Test system: Plasmodium falciparum
# Assay: GSK_TCMDC: Inhibition of Plasmodium falciparum Dd2 in whole red blood cells, using parasite LDH activity as an index of growth. Test compounds present at 2uM
# Format: functional
row,Compound,Inhibition [%]
1,COc1cc(C(=O)NCCCN2CCN(c3cc(Cl)ccc3OC)CC2)ccc1-c1nc2cc(Cl)c(Cl)cc2[nH]1,99
2,CN(C)C(=O)c1ccc(CN(Cc2ccc(OC(C)(C)C)cc2)Cc2ccc3c(c2)OCCO3)cc1,96
3,Clc1ccc(-c2cc(-c3csc(NCCN4CCOCC4)n3)on2)c(Cl)c1,86
4,N#Cc1ccc(CNCCCCCCCNCc2ccc(-c3ccccc3)cc2)cc1,10
5,O=C(NCCSCc1c(F)cccc1Cl)c1cnc2c(c1)nc(-c1c[nH]c(-c3ccccc3)n1)n2CCc1c[nH]cn1,45
6,CN(C)CCOc1cc(NC(=O)c2ccc(-c3ccc(Cl)cc3Cl)cc2)ccc1-c1ccccc1,26
7,COc1ccc(-c2nc(NC(=O)CS(=O)(=O)c3ccc(OC)cc3)sc2C)cc1,89
8,Cc1cc(=NN=CC=Cc2ccccc2)c2ccccc2[nH]1,69
9,CC(C)S(=O)(=O)N1CCN(Cc2ccc3c(c2)nc(NC(=O)c2ccsc2)n3C[C@H](O)c2ccccc2)CC1,72
10,Clc1cccc(Cl)c1CCNCC1CCN(CC2CCCCC2)CC1.O=C(O)C(F)(F)F,94
11,COc1cccc(NC(=O)[C@H](C)n2c(=O)[nH]c3ccccc3c2=O)c1,92
12,O=C(Nc1cccc(-c2ccc(CN3CCCC3)cc2)c1)c1cccc(Cl)c1.O=C(O)C(F)(F)F,61
13,CN1c2ccccc2Sc2cc(CNCCSCCNCc3ccc4c(c3)Sc3ccccc3N4C)ccc21.Cl,44
14,Cc1ccccc1CCNC(=O)c1cnc(N2CCN(c3ccncc3)CC2)c(Cl)c1.O=C(O)C(F)(F)F,95
15,CCn1c(SCc2ccccc2)nc2c1c(=O)[nH]c(=O)n2C,30
16,Cc1cc(OCCCN2CCCCC2)ccc1NC(=O)COc1ccc(Cl)cc1C(=O)c1cc(Cl)cc(C#N)c1,16
17,O=C(O)/C=C\C(=O)O.c1cc(CN2CCCCC2)cc(OCCCNc2ccnc3ccccc23)c1,99
18,Cc1nc2c(Nc3nc(-c4ccncc4)cs3)ncnc2n1-c1ccccc1Cl,96
19,COCCNC(=O)c1ccc(OC2CCN(Cc3ccc(F)c(F)c3)CC2)c(Cl)c1,73
20,Cc1cccc2nc(-c3cccc(-c4cccc(NC(=O)c5csnn5)c4)c3)[nH]c12,49

row,Compound,Inhibition [%]
1,Cc1cc(N[C@@H](C)C(=O)Nc2ccccc2)nc(NCCc2ccc(F)cc2)n1.O=C(O)C(F)(F)F,43
2,O=C(O)C(F)(F)F.S=C(Nc1cccc(Cl)c1)NC1CCN(c2ccnc3cc(Cl)ccc23)C1 (stereo not drawn),89
3,C/C=C/COc1ccc(-c2c(C)[nH]c(C)c(Cl)c2=O)cc1,97
4,O=C(NC1CCCCC1)N(Cc1ccc(-c2ccc(CNCc3ccc4c(c3)OCO4)cc2)cc1)C1CCN(Cc2ccccc2)CC1.O=C(O)C(F)(F)F,72
5,CC(C)CC(=O)N1CCNC[C@@H]1C(=O)NC1CC1.O=C(O)C(F)(F)F,0
6,COc1cccc(C(=O)N2CCOC(CCN3CCC(c4ccccc4)CC3)(c3ccc(Cl)c(Cl)c3)C2)c1 (stereo not drawn),63
7,CN1CCC(Oc2ccc(CN3CC[C@H](NC(=O)c4cccc(C#N)c4)C3)c3ccccc23)C1.O=C(O)C(F)(F)F (stereo partly drawn),30
8,Cc1cc(N(C)C)nc(Nc2ccc(NC(=O)c3ccc(F)cc3)cc2)n1,21
9,CN(c1ccc(NC(=O)Nc2cc(C(C)(C)C)on2)cc1)c1ccnc(NCCOC(=O)Nc2cc(C(C)(C)C)on2)n1.O=C(O)C(F)(F)F,54
10,O=C(Nc1ccc(N2CCNCC2)nc1)c1oc(-c2ccccc2)nc1C(F)(F)F,62
11,Cc1cc(Cl)c(Cl)cc1NC(=O)Nc1cccc(C(F)(F)F)c1,99
12,Cc1cccc2nc(-c3ccc(-c4ccc(CN5CCN(CCO)CC5)cc4)cc3)[nH]c12.O=C(O)C(F)(F)F,97
13,CN(C)Cc1cccc(CNC(=O)c2sccc2OCc2ccc(Cl)cc2)c1,88
14,CC(C)NCC(O)Cn1c2ccc(Br)cc2c2cc(Br)ccc21 (stereo not drawn),100
15,CN1CCCC(CN2CCN(Cc3ccc(-c4cccc(-c5nc6cc(F)ccc6[nH]5)c4)cc3)CC2)C1.O=C(O)C(F)(F)F (stereo not drawn),99
16,Fc1ccc(NC(=S)NCCc2ccccc2)cc1,0
17,Fc1ccc2[nH]c(-c3cccc(-c4cccc(CNCCc5ccncc5)c4)c3)nc2c1.O=C(O)C(F)(F)F,88
18,Cl.N=C(N)NN=Cc1cc([N+](=O)[O-])ccc1Sc1ccccc1CO,0
19,COc1cc(C)ccc1N1CCN(CCCCNC(=O)c2ccc(NC(=O)c3ccc(Cl)cc3)cc2)CC1,31
